We go through 18 compounds from PubChem BioAssay (NCI).

Test [1] is described as follows: NCI Yeast Anticancer Drug Screen. Data for the rad50 strain (AID 155).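 Also: 0% = growth of vehicle-only cultures of the same strain.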 The following applies: S. cerevisiae rad50 strain growth inhibition; at 50.0 µM; hits give high values. In outline: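 Relative growth inhibition (compound vs vehicle) was measured in yeast with a defined repair-gene alteration.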
A short description of test [2]: NCI Yeast Anticancer Drug Screen. Data for the mec2-1 strain (AID 157). The following applies: S. cerevisiae mec2-1 strain, at 50.0 µM, hits give high values. An outline of the steps:
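Yeast mec2-1 mutant treated with compound. Readout: growth inhibition vs vehicle controls.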

Test [3] is described as follows: NCI Yeast Anticancer Drug Screen. Data for the sgs1 mgt1 strain (AID 161).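 Also: 0% = growth of cultures given vehicle only.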 The following applies: S. cerevisiae sgs1 mgt1 strain, at 50.0 µM, hits give high values. An outline of the steps:
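Read-out: growth inhibition vs vehicle controls. Cells: mutant yeast strain deficient in DNA damage repair.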

Test [4] is described as follows: NCI Yeast Anticancer Drug Screen. Data for the cln2 rad14 strain (AID 165).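 Also: 0% = growth equal to vehicle treated cultures.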 The settings on record: S. cerevisiae cln2 rad14 strain, at 50.0 µM, hits give high values. In outline: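 cln2 rad14 yeast strain; compound exposure; growth inhibition read vs vehicle controls.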
The nature of test [5]: NCI Yeast Anticancer Drug Screen. Data for the bub3 strain (AID 167). The settings on record: S. cerevisiae bub3 mutant strain, at 50.0 µM, hits give high values. An outline of the steps:
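Screening used yeast with an engineered genetic alteration affecting cell cycle control. Compound-exposed cultures were compared with vehicle cultures, and reduced growth was taken as inhibition.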

Test [6] in a line: NCI Yeast Anticancer Drug Screen. Data for the mlh1 rad18 strain (AID 175). The settings on record: S. cerevisiae mlh1 rad18 strain growth inhibition; at 50.0 µM; hits give high values. In outline:
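Yeast w/ defined DNA-repair lesions; compound exposure; growth vs vehicle controls → % inhibition.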

The panel holds about 79,000 compounds, 15% with a hit somewhere; the sample as a whole holds those more often. Unmarked numbers belong to inactive results. Activity calls are given as the source filed them. Rule as the data show it: active = growth inhibition above about 70%; inactive = the rest.

As to `CCC[As](=O)(O)Cc1ccccc1C`, the growth inhibition in test [1] was 4.3%; in test [2] it was -5.4%; in test [3] it was 7.8%; in test [4], -1.3%; in test [5], 18%; in test [6], 22.1%.
Turning to `CCC1(CCNC(=O)CCl)C(=O)NC(=O)NC1=O`, the growth inhibition was 3.05% in test [1]; -4.5% in test [2]; 6.8% in test [3]; -38.1% in test [4]; 4.55% in test [5]; -8.6% in test [6].
Turning to `OC1(c2ccccc2)N=C(c2ccccc2)c2ccccc2-n2cccc21` (stereo not drawn), the growth inhibition in test [1] is 0.95%; in test [2], -24.8%; in test [3], -14.5%; in test [4], 0.75%; in test [5], -0.95%; in test [6] it was -1.3%.
With `CCOP(=O)(OCC)/C(C#N)=C/c1ccc(OC)cc1`, the growth inhibition is 2.9% in test [1]; -1.8% in test [2]; -11.4% in test [3]; 11.7% in test [4]; 11.1% in test [5]; -1.05% in test [6].
Turning to `COC12C(COC(N)=O)C3=C(C(=O)C(C)=C(N4CC4)C3=O)N1CC1NC12` (stereo not drawn), the growth inhibition in test [1] is 87.7% (active); in test [2] it was 90.3% (active); in test [3], 90.9% (active); in test [4], 86.3% (active); in test [5] it was 88.8% (active); in test [6] it was 87.2% (active).
On to `CC1CCCCN1CCCN=C(N)N[N+](=O)[O-]` (stereo not drawn), for which the growth inhibition in test [1] was 9.2%; in test [2], -3.35%; in test [3] it was 19.2%; in test [4], 18.1%; in test [5], 18.1%; in test [6], -0.8%.
As for `CC(C)N=Cc1ccccc1O.CC(C)N=Cc1ccccc1O.[Ni]`, the growth inhibition was 51.3% in test [1]; 1.1% in test [2]; 48.6% in test [3]; -4.45% in test [4]; 7.05% in test [5]; 22.2% in test [6].
With `COc1ccc(/C=C(/C)[N+](=O)[O-])cc1OC`, the growth inhibition in test [1] was 99.3% (active); in test [2], 99.7% (active); in test [3] it was 99.3% (active); in test [4], 97.2% (active); in test [5], 99.7% (active); in test [6], 99.5% (active).
For `Cc1ccc(NC(=O)CCc2ccc(N3C(N)=NC(N)=NC3(C)C)cc2Cl)cc1S(=O)(=O)F`, the growth inhibition in test [1] was 54.6%; in test [2], 72.3% (active); in test [3], 64.2%; in test [4], -5.25%; in test [5] it was -25.9%; in test [6], 15%.
For `COc1ccc2c(c1O)-c1cc(O)cc3c1C(C2)N(CCCl)CC3` (stereo not drawn), the growth inhibition in test [1] is 63.4%; in test [2], 29.1%; in test [3], 64.6%; in test [4], 15.8%; in test [5] it was -10.3%; in test [6], 48.7%.
Turning to `CCCC(=O)[O-].CCCC(=O)[O-].NCCN.NCCN.[Co+3].[O-][Cl+3]([O-])([O-])[O-]`, the growth inhibition in test [1] is -18.5%; in test [2] it was 19.1%; in test [3], -5.1%; in test [4], 23%; in test [5], -0.45%; in test [6] it was -1.75%.
Regarding `CCP(=S)(CC)P(=S)(CC)CC`, the growth inhibition in test [1] was -1.35%; in test [2], -21.4%; in test [3] it was -14.6%; in test [4] it was -9.2%; in test [5], -11.8%; in test [6] it was 7.45%.
For `C[Si]1(C)CCCC2(C1)C(=O)NC(=O)NC2=O`, the growth inhibition is -31.6% in test [1]; -17.3% in test [2]; -9% in test [3]; -1.75% in test [4]; -4.2% in test [5]; -41.5% in test [6].
Consider `CC1=CC2=C(C)C3(CC3)[C@@](C)(O)C(=O)C2=C1`, for which the growth inhibition was 45.5% in test [1]; 14.3% in test [2]; 55.8% in test [3]; 23.9% in test [4]; 26.9% in test [5]; -15.2% in test [6].
As for `COC(=O)C(O)(c1ccccc1)C1CCCC1` (stereo not drawn), the growth inhibition is 20.8% in test [1]; -10.1% in test [2]; -10.6% in test [3]; 11.9% in test [4]; 10.1% in test [5]; -9.5% in test [6].
With `C/C(CCl)=N\NC1=NC(C)(CCl)P(=O)(NNc2ncccn2)S1` (stereo not drawn), the growth inhibition in test [1] is 8.05%; in test [2], 11.2%; in test [3], 5.2%; in test [4], 11%; in test [5] it was 8.85%; in test [6] it was 7.35%.
With `N#CC(C#N)=Cc1ccccc1[N+](=O)[O-]`, the growth inhibition in test [1] was 41.9%; in test [2], 17.2%; in test [3] it was 8.3%; in test [4], 25.6%; in test [5], 39.8%; in test [6], 29.7%.
In the case of `CCN=C=NCCCN(C)C`, the growth inhibition in test [1] was -18.8%; in test [2] it was -8.8%; in test [3], -23.1%; in test [4], 0.25%; in test [5], -41.2%; in test [6], -6.35%.
